What was measured:
Assay in all cases: PBM binding z-score (relative to random genomic background probes); higher = stronger binding; sequences stand for … in GC…GCGATTGACAGCGTAGAATGAAGG
[1] = test system: PPARg:RXRa DBDmut IVT, anti-RXR (DBD mutation: RXRa K156A/R161A, NR concentration 270 nM, RXRa partner concentration 90 nM)
Outline: (§1)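 Probes were double-stranded and carried 34-nt variable regions with direct-repeat seeds, single-nucleotide variants, half-site ablations and random human genomic background sequences, printed on custom Agilent 4×180K protein-binding microarrays. Arrays were incubated 1 h with ligand-free nuclear receptor dimers in PBS pH 7.4, 2% milk, 0.02% Triton X-100, 1 mM DTT, 0.2 mg/mL BSA and 0.4 mg/ml salmon testes DNA. Antibodies against each partner (one per run) detected binding, and scanned fluorescence was regression-normalized. Binding z-scores use the random background probes as reference.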

[2] = test system: PPARg:RXRa IVT, anti-PPARg (NR concentration 270 nM, RXRa partner concentration 90 nM)
Outline: as §1

[3] = test system: PPARg DBDmut:RXRa IVT, anti-PPARg (DBD mutation: PPARg1 K132A/R137A, NR concentration 270 nM, RXRa partner concentration 90 nM)
Outline: as §1

[4] = test system: PPARg DBDmut IVT, anti-PPARg (DBD mutation: PPARg1 K132A/R137A, NR concentration 270 nM)
Outline: as §1

[5] = test system: PPARg homodimer (NR concentration 180 nM)
Outline: as §1

[6] = test system: PXR:RXRa (NR concentration 270 nM, RXRa partner concentration 90 nM)
Outline: as §1

[7] = test system: PXR homodimer (NR concentration 270 nM)
Outline: as §1

[8] = test system: RARa:RXR (NR concentration 270 nM, RXRa partner concentration 90 nM)
Outline: as §1

[9] = test system: RARa homodimer (NR concentration 270 nM)
Outline: as §1

[10] = test system: RARb:RXRa (NR concentration 270 nM, RXRa partner concentration 90 nM)
Outline: as §1

[11] = test system: RARb homodimer (NR concentration 270 nM)
Outline: as §1

[12] = test system: RARg:RXRa (NR concentration 270 nM, RXRa partner concentration 90 nM)
Outline: as §1

[13] = test system: RARg homodimer (NR concentration 270 nM)
Outline: as §1

[14] = test system: RXRa DBDmut IVT, anti-RXR (DBD mutation: RXRa K156A/R161A, NR concentration 90 nM)
Outline: as §1

[15] = test system: RXRa homodimer (NR concentration 180 nM)
Outline: as §1

[16] = test system: THRa:RXRa (NR concentration 90 nM, RXRa partner concentration 90 nM)
Outline: as §1

[17] = test system: THRa homodimer (NR concentration 90 nM)
Outline: as §1

[18] = test system: VDR homodimer (NR concentration 270 nM)
Outline: as §1

Sequence | PBM binding z-score [1] | PBM binding z-score [2] | PBM binding z-score [3] | PBM binding z-score [4] | PBM binding z-score [5] | PBM binding z-score [6] | PBM binding z-score [7] | PBM binding z-score [8] | PBM binding z-score [9] | PBM binding z-score [10] | PBM binding z-score [11] | PBM binding z-score [12] | PBM binding z-score [13] | PBM binding z-score [14] | PBM binding z-score [15] | PBM binding z-score [16] | PBM binding z-score [17] | PBM binding z-score [18]
CAAACTAGGTCAACGGTCAAAGTCGAGCCAACCA | 8.71 | 9.01 | 1.94 | 3.3 | 2.91 | 2.17 | 0.267 | 3.71 | 0.962 | 4.51 | 3.76 | 4.94 | 5.4 | 2.12 | 4.02 | 3.14 | 1.31 | 1
AGTCAAAGTTCATCTAGGTAACGTGAGATATGCT | 1.17 | 3.86 | 1.73 | 0.803 | 2.99 | 5.36 | 7.67 | 3.82 | 1.48 | 4.96 | 3.97 | 5.63 | 6.26 | 4.74 | 4.89 | 3.05 | 0.297 | 4.95
CGGACGAGGGCATGAGTTGATAGCAAATGCCGAT | 1.74 | 0.979 | -0.792 | -1.58 | -0.164 | 0.528 | 0.00329 | 0.284 | 0.0592 | 2.03 | 0.742 | 1.16 | 1.89 | 2.01 | 0.928 | 1.17 | -0.188 | 1.46
CGAATTAGGTCAAGGACAGTGAATCTCCGCACGC | 8.12 | 8.06 | 3.79 | 1.82 | 1.89 | 1.28 | 0.205 | 2.79 | 0.19 | 4.18 | 3.29 | 3.94 | 4.46 | 1.46 | 2.97 | 3.53 | 2.81 | 0.373
GCTATTAGTTGAAAGGGCAAACGAATGATTCTCG | 0.582 | 1.18 | 0.0539 | 0.507 | 1.19 | 0.938 | 0.57 | 1.52 | 1.28 | 2.04 | 1.86 | 1.24 | 1.06 | 0.931 | 1.38 | 0.777 | -0.332 | 0.589
GCTACTGGGGCATCAGCAGGTTACCATAACTTAA | 5.96 | 5.52 | 0.447 | 0.741 | 0.599 | 0.0663 | -0.537 | 0.497 | -0.28 | 0.962 | 0.946 | 0.791 | 0.586 | 0.403 | 0.169 | 1.09 | 0.00611 | -0.67
ATCTCTAGGTAAAAGTTCAGCGAATCCCGAGGAT | 2.55 | 4.3 | 1.19 | 1.67 | 2.4 | 2.46 | 1.54 | 2.48 | 0.715 | 2.93 | 2.76 | 2.88 | 3.02 | 0.792 | 2.62 | 1.58 | 0.0924 | 1.07
GATACAGGGTAAAGGCCAGAGTACGCGTATTGAT | 1.02 | 2.64 | 0.254 | -0.000144 | 0.5 | 0.017 | -0.0145 | 0.137 | -0.111 | 1.18 | 0.909 | 0.831 | 0.93 | -0.389 | 0.877 | 0.316 | -0.482 | -0.0194
ATCGAAAGGTCGAGGTGAGTCTAGAGAAAGGGAA | 0.536 | 2.56 | 0.697 | 0.961 | 1.92 | 3.05 | 0.144 | 3.67 | 0.714 | 4.31 | 2.89 | 4.34 | 4.48 | 0.715 | 4.46 | 3.01 | 0.76 | 0.695
TCTCGGAGGACACGAAAGGTCAGACCTCGACATC | 1.73 | 1.54 | 0.0109 | -0.512 | 2.48 | 4.1 | 0.547 | 4.15 | 1.09 | 4.28 | 4.65 | 4.84 | 5.27 | 1.39 | 4.1 | 3.73 | 1.55 | 1.14
TCGAGTAGGTTAGTCGGGACATTCAGCCAACATA | 1.85 | 1.48 | -0.367 | -1.31 | -0.431 | -0.161 | -0.242 | 0.166 | -0.452 | 0.165 | 0.0324 | -0.106 | 0.0152 | 0.327 | 0.107 | 1.39 | 0.328 | 0.0666
ATATGTAGGTTTCATCCGGGTCATTCAGGCTATG | 4.9 | 4.69 | 1.71 | 1.7 | 1.33 | 2.86 | 2.28 | 2.55 | 0.582 | 1.43 | 2.53 | 1.62 | 0.901 | 1.35 | 2.07 | 3.22 | 2.18 | 3.21
CAAACTAGGTCACCCGAAGGTCAAAGTCCGCATG | 8.43 | 8.81 | 7.92 | 7.09 | 11.1 | 6.02 | 2.67 | 7.7 | 3.95 | 5.29 | 5.43 | 7.91 | 6.9 | 2.35 | 6.29 | 4.45 | 3.04 | 4.18
CGAAATAGGTCAAGGACAGTGAATCTCCGCACGC | 7.8 | 7.31 | 2.5 | 0.573 | 3.31 | 2.69 | 0.113 | 3.82 | 1.59 | 4.51 | 3.69 | 5.2 | 6.01 | 1.55 | 4.67 | 3.1 | 1.7 | 0.593
CCGACTGGGGCATAAGGTGACCATAAGCCAGCCC | 2.39 | 3.15 | -0.511 | -1.28 | 0.186 | -0.504 | -0.373 | 0.332 | -0.248 | 1.23 | 1.26 | 0.678 | 0.621 | -1.25 | 0.516 | 1.7 | 0.792 | -0.621

Source: the supplement of paper PMC6555819
